TDP1 block: TDP1 (human) enzyme inhibition; recombinant TDP1, AlphaScreen DNA substrate cleavage; Potency, µM (series often up to 130 µM), inactives show at the highest dose activity change, negative = inhibition, actives largely listed as inhibitors; 0.28% of 350,000 active; further: nearly all actives have a fitted effect of over 40% in size
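Steps: enzyme plus compound, 15 min RT; add biotin/phosphotyrosine-FITC oligonucleotide (15 nM final), react 5 min; add donor/acceptor beads (10 ug/ml final), 10 min; read AlphaScreen. Tdp1 at 1 nM final.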
PLK1 PBD block: PLK1 (human) polo-box domain binding inhibition | P53350 | Plk1 PBD binding of FITC phosphopeptide, fluorescence polarization | Potency, µM, for inactives: max response, negative = inhibition, hits mostly inhibitors | 2.8% of 360,000 active | AID 720504; further: series mostly up to about 57 µM; nearly all actives have a fitted effect of over 65% in size
VDR inh: blocks the human vitamin D receptor | P11473 | VDR-SRC2-3 peptide fluorescence polarization, 2 h | Potency, µM, for inactives: max response, negative = inhibition, hits mostly inhibitors | 0.93% of 400,000 active | AID 504847
Target sequence (P11473 whole entry, looked up): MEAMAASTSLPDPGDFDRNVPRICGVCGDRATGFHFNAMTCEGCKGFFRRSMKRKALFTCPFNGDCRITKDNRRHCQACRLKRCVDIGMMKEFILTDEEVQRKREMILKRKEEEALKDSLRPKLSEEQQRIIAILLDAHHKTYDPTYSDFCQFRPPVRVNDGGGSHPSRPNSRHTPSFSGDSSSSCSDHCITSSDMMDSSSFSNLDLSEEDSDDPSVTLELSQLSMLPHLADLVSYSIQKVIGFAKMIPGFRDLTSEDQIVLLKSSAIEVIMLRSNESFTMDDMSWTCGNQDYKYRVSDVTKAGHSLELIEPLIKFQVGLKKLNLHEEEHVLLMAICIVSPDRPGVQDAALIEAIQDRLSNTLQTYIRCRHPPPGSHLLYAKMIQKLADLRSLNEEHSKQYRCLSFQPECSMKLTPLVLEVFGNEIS
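After 23 nl compound addition and a short centrifugation, plates sat for 2 hours at ambient temperature; polarization of fluorescence then indicated loss of VDR binding to peptide SRC2-3.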
TDP1 cell noCPT: qHTS for Inhibitors of human tyrosyl-DNA phosphodiesterase 1 (TDP1): qHTS in cells in absence of CPT; Potency, µM (series often up to 46.2 µM), inactives show at the highest dose activity change, negative = growth inhibition, usual class: inhibitors; 15% of 420,000 active; DT40 Tdp1-/- hTDP1 cells, no CPT, ATP luminescence, 48 h; AID 686978, 2013; further: nearly all actives have a fitted effect of over 55% in size
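Growth of hTDP1-complemented DT40 Tdp1-knockout cells is measured by ATP luminescence after at least 48 hr compound exposure at 37 °C, with DMSO substituting for the 20 nM CPT used in the parallel screen.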
GCN5L2 inh: blocks human GCN5L2 histone acetyltransferase | Q92830 | AID 504327 | GCN5L2 HAT assay, ThioGlo1 CoA-SH fluorescence | 0.21% of 390,000 active | Potency, µM (top dose mostly 58.9 µM), inactives show top-dose activity change, negative = inhibition, hits mostly inhibitors
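Enzyme at 20nM final was mixed with library compounds for 15 min at room temperature. Peptide H3(1-25) at 75uM, acetyl-CoA at 70uM and ThioGlo1 at 50uM were then added. Plates were read immediately and after 20 min (Ex340nm/Em540nm).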
TDP1 cell CPT: growth inhibition of DT40 Tdp1-/-;hTDP1 cells with camptothecin (screen for TDP1 inhibitors); chicken DT40 Tdp1-/-;hTDP1 cells + 20 nM CPT, ATP luminescence, 48 h; Potency, µM (series often up to 46.2 µM), inactives show at the top dose activity change, negative = growth inhibition, hits mostly inhibitors; 12% of 420,000 active; AID 686979; further: nearly all actives have a fitted effect of over 55% in size
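Chicken DT40 Tdp1-/- cells stably complemented with human TDP1 were seeded at 400 cells/well in medium containing 20 nM camptothecin, exposed to pin-transferred compounds, and grown at 37 °C for at least 48 hr. Viability was read as ATP luminescence.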
* = called active by the depositor; ? = inconclusive; . = not tested or not shown; [ ] = another dose, or the depositor's remark. This is a sample that favours compounds with a hit; in the whole collection about 18% have one here. The call rests on the fitted dose curve; in most records, active means well fitted curve in the direction sought with a large enough effect; inconclusive means small, poorly fitted or top-dose-only effect, or another doubt; inactive means no such curve, though single readings can be large; an effect the other way counts as inactive or inconclusive. On the % scale 0 is the no-effect control and ±100 the full control effect; potency means the concentration at half of the fitted maximal effect.

SMILES	TDP1 block	PLK1 PBD block	VDR inh	TDP1 cell noCPT	GCN5L2 inh	TDP1 cell CPT
CN(CC(=O)Nc1cccc(F)c1)C(=O)CCCN1C(=O)c2cccc3cccc(c23)C1=O	0%	-9%	-9%	?	0%	?
COc1ccc(/C=N/Nc2nc(-c3cccnc3)nc3ccccc23)c(OC)c1	2%	4%	-5%	?	-18%	?
Cc1cccc(C)c1OCc1nc2c3cnn(-c4ccccc4Br)c3ncn2n1	2%	.	-6%	?	-6%	10µM*
Brc1cc2c(cc1/C=N/Nc1nc3ccccc3s1)OCO2	6%	-1%	-16%	?	-6%	15µM*
COc1ccc(NC(=O)Cc2ccc(Cl)cc2)cc1NC(=O)c1ccco1	2%	-8%	7%	?	-6%	-29%
O=C(CSc1nc2ccccc2s1)NNC(=O)Nc1ccc(Cl)c(Cl)c1	5%	-3%	-2%	-2%	-4%	-12%
CCOc1ccc(-c2cc3nc(C4CCN(C(=O)OC(C)(C)C)CC4)c(C(=O)Nc4cccc(C(F)(F)F)c4)cn3n2)cc1	4%	.	-4%	?	-27%	16µM*
CCC(C)NC(=O)CSc1nc(-c2cccs2)cc(C(F)(F)F)n1 (stereo not given)	8%	-5%	-2%	?	?	?
COc1ccc2nc(Nc3nc(CSc4nnnn4-c4ccccc4)cc(=O)[nH]3)nc(C)c2c1	2%	-9%	2%	?	0%	?
CCOC(=O)C1=CN(Cc2cccc(F)c2)S(=O)(=O)NC1c1ccc(Br)cc1F (stereo not given)	-1%[56.1 µM]	-20%	-5%	?	-16%	21µM*
COc1ccc(C(=O)Oc2ccc3oc(=O)sc3c2)cc1	4%	-24%	?	?	-3%	13µM*
CCCCNC(=O)CSc1nc2n[nH]c(C)c2c(=N)n1-c1ccccc1CC	3%	.	1%	10µM*	1%	15µM*
Cc1c(Br)c([N+](=O)[O-])nn1CC(=O)NCc1ccccc1	0%	12µM*	?	?	10%	?
CN(Cc1ccccc1F)c1cc2c(c3c1ccn3C)C1CCC2C1 (stereo not given)	.	-13%	.	23µM*	.	?
CCCCC(=O)NCCc1c(Cc2ccccc2)[nH]c2ccccc12	16%	.	-22%	18µM*	-14%	?
CCN(CCc1ccccc1)c1ccc2c(c1)C1CC2CCN1Cc1ccccc1 (stereo not given)	.	10%	.	5.8µM*	.	6.5µM*
CCCCN(C)CCNC(=O)C1CCN(S(=O)(=O)c2cccc3nsnc23)CC1	4%	-2%	20%	-2%	-20%	-7%
Cc1nc(SCC(=O)N2CCN(c3ccccc3)CC2)n[nH]1	.	?	-3%	3%	-6%	3%
COc1ccccc1CC(=O)Nc1ncc(C)s1	.	-4%	-23%	16µM*	-8%	?
COc1cc(C(=O)Nc2cccc(OCc3cc(=O)n4c(C)csc4n3)c2)cc(OC)c1OC	-4%	.	-3%	15µM*	-8%	21µM*
COc1ccc(OC)c(-n2c(N)c(C(=O)NCC3CCCO3)c3nc4ccccc4nc32)c1 (stereo not given)	0%	3%	5%	?	-8%	?
COC(=O)C1=C(C)NC(=O)/C1=C\c1cc(C)n(-c2ccc(F)cc2)c1C	-2%	-9%	5%	-28%	-12%	-5%
COc1ccc(OC)c(/C=N/NC(=O)c2cccc3ccccc23)c1	.	-4%	15%	?	.	7%
O=C(NCCCNC(=O)c1ccccc1F)c1ccco1	1%	-6%	13%	-7%	-4%	4%
